In the supplement of paper PMC12636033:
± gives the standard deviation of the averaged measurements. The full ranking holds about 33,000 sequences; the median of “E-score (rank enrichment, -0.5 to 0.5)” is about -0.0075, and the highest 2% start at about 0.23. The sample as a whole holds a higher share of the highest values than the screen did.

tested on: WT Max(13-93) synthetic (M65Nle); test: PBM 8-mer E-score (E-score (rank enrichment, -0.5 to 0.5)); higher = stronger preferential binding
Method: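 Protein binding microarray (universal PBM chip covering all 10-mers in fixed probe flanks) with chemically synthesized human Max(13-93) bHLH-LZ analogs (not full-length Max) bearing noncanonical residues (hArg, Tha, Aib, Nle at 65) and aromatic Cys staples. Read-out per 8-mer (and its reverse complement): E-score (rank-based enrichment, -0.5 to 0.5) and Z-score of median probe intensity.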

Row | Sequence | PBM 8-mer E-score
1 | TCACGTAA | 0.129 ± 0.01
2 | CTGTGTAA | -0.00451 ± 0.0057
3 | GATGGCAA | 0.158 ± 0.091
4 | CATCTTTA | -0.0556 ± 0.15
5 | AAGTGGTG | -0.0214 ± 0.11
6 | TCAAAGGA | 0.0761 ± 0.07
7 | ACCACGCA | 0.104 ± 0.042
8 | ATATACAC | 0.161 ± 0.055
9 | ATGGAGGC | -0.00616 ± 0.011
10 | CCGCCGCG | -0.0114 ± 0.016
11 | TATATTCA | 0.151 ± 0.15
12 | GTTCATTA | 0.113 ± 0.06
13 | AAAGTTAG | 0.127 ± 0.044
14 | ATCAATTA | 0.225 ± 0.04
15 | TTAAATAA | 0.12 ± 0.035
16 | CTCATGTA | 0.138 ± 0.03
17 | CTGCTAAC | -0.118 ± 0.073
18 | AACGTAAC | 0.192 ± 0.0073
19 | ACGTTTTG | 0.101 ± 0.09
20 | ACATATCG | 0.0595 ± 0.028
21 | CCGCAATC | -0.0997 ± 0.03
22 | ATACGCAG | -0.0132 ± 0.082
23 | GTATGAAA | 0.222 ± 0.033
24 | ACGTGCAT | 0.378 ± 0.013
25 | ATGTGTAG | 0.25 ± 0.041

Row | Sequence | PBM 8-mer E-score
26 | GGCATGCA | 0.0781 ± 0.042
27 | CACGCGGC | 0.323 ± 0.0093
28 | AAGAAGGG | 0.213 ± 0.0093
29 | AGCATGCT | 0.165 ± 0.028
30 | ATCATAAT | 0.269 ± 0.033
31 | ATGCTTTC | 0.174 ± 0.051
32 | CACCTGGC | 0.0136 ± 0.041
33 | TACGTGGA | 0.109 ± 0.08
34 | GAAGAATA | 0.104 ± 0.034
35 | CAAAACCC | 0.138 ± 0.027
36 | TCATGTAA | 0.148 ± 0.0053
37 | TATGATAA | 0.201 ± 0.065
38 | ACATGGGA | 0.135 ± 0.03
39 | AACGAGAT | -0.133 ± 0.092
40 | GTACACGA | 0.246 ± 0.037
41 | TGCCCGCA | 0.0712 ± 0.065
42 | ACCATGCG | 0.243 ± 0.0064
43 | CAAACACA | 0.2434 ± 0.00028
44 | ATCGACAA | -0.0231 ± 0.046
45 | GAAAACTC | -0.0313 ± 0.025
46 | CGTTCGTA | 0.0244 ± 0.0097
47 | ATAATTTC | 0.0565 ± 0.03
48 | CAACTACG | -0.0136 ± 0.15
49 | CCATATGC | 0.112 ± 0.14
50 | ACCCGCCC | 0.0569 ± 0.092

Row | Sequence | PBM 8-mer E-score
51 | CGCTGCAA | -0.0409 ± 0.02
52 | AATGCATA | 0.206 ± 0.12
53 | AACAGCCA | 0.0334 ± 0.032
54 | ATTTGAAA | 0.124 ± 0.0068
55 | AACGTGGT | 0.282 ± 0.0092
56 | ACCGTAAT | -0.00988 ± 0.068
57 | CCGCGTGC | 0.268 ± 0.051
58 | CCTACAGA | -0.0418 ± 0.11
59 | CTGCCGGA | -0.102 ± 0.082
60 | AAATGTAA | 0.0766 ± 0.017
61 | CACGCCTG | 0.0753 ± 0.081
62 | GGCTAGAC | -0.217 ± 0.07
63 | AAGTGGAG | 0.0727 ± 0.049
64 | CATTATCG | -0.0926 ± 0.0027
65 | TCACACGA | 0.0202 ± 0.039
66 | AAAAGTAA | 0.157 ± 0.0098
67 | ACAATACT | 0.117 ± 0.14
68 | ACATACGA | 0.237 ± 0.015
69 | AATTATAG | 0.279 ± 0.07
70 | CTAACTAC | -0.0993 ± 0.059
71 | ACACATGT | 0.359 ± 0.025
72 | CAATAAAA | 0.29 ± 0.011
73 | CCGACCGA | -0.158 ± 0.039
74 | ACAGAACG | -0.0169 ± 0.0023
75 | CAATGACA | 0.184 ± 0.075

Row | Sequence | PBM 8-mer E-score
76 | AGATGCGG | -0.0543 ± 0.14
77 | AGGTTTTG | 0.0094 ± 0.025
78 | AACTCCGG | -0.0587 ± 0.069
79 | ATACAAAT | 0.249 ± 0.035
80 | CCGTTCAC | -0.15 ± 0.0062
81 | ATCATCAT | 0.245 ± 0.026
82 | AATAATTC | 0.0855 ± 0.084
83 | AATGATAG | 0.166 ± 0.08
84 | CCTGTCGA | 0.00438 ± 0.055
85 | CCTGTTGC | 0.0294 ± 0.077
86 | ACATGATG | 0.0731 ± 0.012
87 | TAATATTA | 0.37 ± 0.026
88 | AAGTACAC | 0.235 ± 0.075
89 | GTATAAGA | 0.176 ± 0.037
90 | ATGCATGA | 0.244 ± 0.02
91 | ACCATGTC | 0.0659 ± 0.016
92 | CACGTATG | 0.0325 ± 0.16
93 | ACCATTAA | 0.284 ± 0.11
94 | CACGCGGA | 0.351 ± 0.014
95 | AAATACGT | 0.152 ± 0.043
96 | CACATGGA | 0.37 ± 0.02
97 | GCGCTCTA | -0.19 ± 0.062
98 | ATGCCACA | 0.00378 ± 0.092
99 | TAACGTGA | 0.125 ± 0.039
100 | GTATTAGA | 0.223 ± 0.014

Row | Sequence | PBM 8-mer E-score
101 | ATTAACAG | 0.0545 ± 0.024
102 | ACGTGATG | 0.281 ± 0.036
103 | CTGCTTTA | 0.169 ± 0.061
104 | AAAATACA | 0.0792 ± 0.0013
105 | TTCATAAA | 0.0506 ± 0.062
106 | ATAGCCTG | -0.155 ± 0.11
107 | ATCATAAG | 0.172 ± 0.039
108 | ATACGCAA | 0.241 ± 0.0012
109 | TGCTGTAA | 0.00145 ± 0.0042
110 | ACATAACA | 0.215 ± 0.0054
111 | CGTCGGGA | -0.106 ± 0.096
112 | ACGCGTAT | 0.108 ± 0.0066
113 | ATATTATA | 0.309 ± 0.018
114 | ACGGTCCA | -0.222 ± 0.021
115 | TATTAGCA | 0.103 ± 0.035
116 | GGCGGGGA | 0.303 ± 0.031
117 | ACGACATG | 0.0526 ± 0.047
118 | ACTTGGGG | 0.0672 ± 0.1
119 | GTGTCATA | 0.291 ± 0.0065
120 | AGCAAGCC | -0.152 ± 0.033
121 | CCTTTGCG | 0.00668 ± 0.0019
122 | TACGAGTA | 0.173 ± 0.023
123 | AAAAAACA | 0.158 ± 0.071
124 | ATGTGATA | 0.259 ± 0.018
125 | AAACACGC | 0.24 ± 0.054

Row | Sequence | PBM 8-mer E-score
126 | ATTTGTTC | 0.241 ± 0.11
127 | ACATGCGA | 0.141 ± 0.025
128 | CCGTGATA | -0.0612 ± 0.11
129 | CGACCAGC | -0.0396 ± 0.11
130 | CGCTTCCC | -0.0261 ± 0.049
131 | ATAATACA | 0.265 ± 0.036
132 | CTTAATTC | 0.258 ± 0.0064
133 | GGATGACA | -0.00576 ± 0.064
134 | ACAAGCCA | -0.0302 ± 0.081
135 | ACGAAATG | 0.158 ± 0.068
136 | ATACCACA | 0.159 ± 0.0088
137 | ATGGAACC | -0.166 ± 0.054
138 | GTATTACA | 0.245 ± 0.00083
139 | AGAATCGG | -0.25 ± 0.048
140 | CATCGGAA | -0.106 ± 0.077
141 | AATAACAG | 0.17 ± 0.06
142 | ACATGGGG | 0.273 ± 0.033
143 | ACAAAATG | 0.3408 ± 0.0015
144 | TACAAATA | 0.154 ± 0.042
145 | AAAAACAC | 0.251 ± 0.05
146 | GTATGAGA | 0.109 ± 0.033
147 | AAGGGCGT | -0.0104 ± 0.031
148 | TTACATAA | 0.136 ± 0.048
149 | AGAGCACA | -0.0234 ± 0.086
150 | CATGGTCG | 0.219 ± 0.039

Row | Sequence | PBM 8-mer E-score
151 | AGGCCCAA | -0.118 ± 0.037
152 | ATGGTAAC | 0.159 ± 0.045
153 | ACGCATGG | 0.243 ± 0.026
154 | CTCCCAGA | -0.18 ± 0.049
155 | AATAATCA | 0.125 ± 0.0096
156 | CAACTATA | 0.119 ± 0.098
157 | AAACGTGT | 0.166 ± 0.05
158 | CAGAGAAC | -0.0299 ± 0.06
159 | GATGTGCC | -0.0199 ± 0.084
160 | GATGTGAC | -0.231 ± 0.026
161 | TGCGTACA | 0.188 ± 0.13
162 | AAATGACG | 0.0648 ± 0.073
163 | CCGTGCAC | 0.0618 ± 0.097
164 | AGTCACAC | 0.0956 ± 0.0018
165 | CGCTGGCC | -0.289 ± 0.025
166 | ATGTGTTC | 0.106 ± 0.0063
167 | CACAGGTA | 0.11 ± 0.061
168 | AGCAGAAG | -0.0139 ± 0.09
169 | ATTTGTTA | 0.0868 ± 0.01
170 | AAGAACTA | 0.204 ± 0.045
171 | CGTATTCC | -0.096 ± 0.036
172 | AACAATAT | 0.252 ± 0.089
